According to PubChem BioAssay (NCI):
The panel holds about 79,000 compounds, 15% with a hit somewhere; the sample as a whole holds those more often. Cut-off read from the data, not from the text of the source: active = growth inhibition above about 70%; inactive = the rest.

Experiments:
[1] = NCI Yeast Anticancer Drug Screen. Data for the rad50 strain (AID 155);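 note: 0% = growth of vehicle-only cultures of the same strain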; conditions: S. cerevisiae rad50 strain growth inhibition; at 50.0 µM; stronger effect = higher value
Summary of the method: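 Vehicle-treated cultures provide the reference for the growth inhibition reported for compound-exposed, repair-deficient yeast.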

[2] = NCI Yeast Anticancer Drug Screen. Data for the mec2-1 strain (AID 157); conditions: S. cerevisiae mec2-1 strain, at 50.0 µM, stronger effect = higher value
Summary of the method: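 Each compound was tested on mec2-1 yeast, a strain altered in DNA damage repair or cell cycle control. Growth inhibition is reported relative to vehicle.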

[3] = NCI Yeast Anticancer Drug Screen. Data for the sgs1 mgt1 strain (AID 161);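 note: 0% = growth of cultures given vehicle only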; conditions: S. cerevisiae sgs1 mgt1 strain, at 50.0 µM, stronger effect = higher value
Summary of the method: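 Inhibition of yeast growth, normalised to vehicle-treated controls, is reported for a strain bearing genetic alterations in DNA damage repair.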

[4] = NCI Yeast Anticancer Drug Screen. Data for the cln2 rad14 strain (AID 165);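 note: 0% = growth equal to vehicle treated cultures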; conditions: S. cerevisiae cln2 rad14 strain, at 50.0 µM, stronger effect = higher value
Summary of the method: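 Test compounds were added to cln2 rad14 yeast cultures; inhibition of growth was then determined by comparison with vehicle treatment.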

[5] = NCI Yeast Anticancer Drug Screen. Data for the bub3 strain (AID 167); conditions: S. cerevisiae bub3 mutant strain, at 50.0 µM, stronger effect = higher value
Summary of the method: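 Mutant yeast screening strain plus compound; vehicle-treated cultures serve as the 0% inhibition reference.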

[6] = NCI Yeast Anticancer Drug Screen. Data for the mlh1 rad18 strain (AID 175); conditions: S. cerevisiae mlh1 rad18 strain growth inhibition; at 50.0 µM; stronger effect = higher value
Summary of the method: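 Inhibition values reflect reduced growth of mutant yeast versus vehicle-treated controls following compound exposure; the mutations affect DNA damage repair.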

Measured: growth inhibition

CC(C)=CC1CCc2ccccc2N1S(=O)(=O)c1ccc(C)cc1 (stereo unspecified)
inactive: [1] 31.8% | [2] 0.25% | [3] -14.9% | [4] -8.7% | [5] -31.7% | [6] -22.6%

CCCCN(CCCC)C(C)=O
inactive: [1] -45.1% | [2] -4.85% | [3] 17.1% | [4] -35% | [5] 5.15% | [6] -8.2%

O=C(Cc1cccc2ccccc12)NO
inactive: [1] 18.3% | [2] 5.05% | [3] 6.7% | [4] -32.3% | [5] -28.4% | [6] 11.6%

CCN(CC)C(=O)C1CCN(Cc2ccc3c(c2)CCC3)CC1
inactive: [1] -4.1% | [2] 42.5% | [3] -1.2% | [4] -16.6% | [5] 2.9% | [6] 3.95%

CSc1nc(N)c(N=Nc2ccc(S(=O)(=O)Nc3cc(C)nc(C)n3)cc2)c(=O)[nH]1
inactive: [1] 17.4% | [2] 15.6% | [3] -10.6% | [4] -0.2% | [5] 2.1% | [6] -3.3%

CC(Nc1cccc(Cl)c1)S(=O)(=O)O (stereo unspecified)
inactive: [1] 8.05% | [2] 5.7% | [3] -8% | [4] 26.4% | [5] 2% | [6] -0.25%

CC(=O)S
inactive: [1] -36.5% | [2] -18.4% | [3] -11.9% | [4] -24.2% | [5] 6.35% | [6] 5.7%

CCSc1cc2c(cc1O)CC[C@@H]1[C@@H]2CC[C@]2(C)[C@@H](O)CC[C@@H]12
inactive: [1] -6.6% | [2] -18.1% | [3] -6.95% | [4] -7.5% | [5] 22.4% | [6] -27.6%

CN(C)CC1CCCC(CN(C)C)C1=NOC(=O)c1ccccc1 (stereo unspecified)
inactive: [1] -8.15% | [2] -33.8% | [3] -2.3% | [4] -21.4% | [5] 8.05% | [6] -27.8%

CCC(c1ccco1)C(C#N)C(=O)OC(C)(C)C (stereo unspecified)
inactive: [1] -11.8% | [2] -21.9% | [3] -1.05% | [4] -5.8% | [5] -16.3% | [6] -27.7%

COC(=O)CCN(CCC(=O)OC)C1CC1
inactive: [1] -23.4% | [2] -14.3% | [3] -13.4% | [4] 19.6% | [5] 3.75% | [6] -20.4%

Cn1c(-c2ccc(Br)cc2)cc2[nH]c(=S)nc(N)c2c1=O
inactive: [1] -16.8% | [2] -23.9% | [3] -14% | [4] -12.3% | [5] -7.75% | [6] 2.5%

Cc1ccc(CN(C)C)c(C(O)c2ccccc2)c1 (stereo unspecified)
inactive: [1] 14.9% | [2] -0.75% | [3] -0.1% | [4] 11.1% | [5] 6.6% | [6] -2.45%

C[N+]1(C)N=C([O-])N(CCCCCCN2C(=O)[N+](C)(C)N=C2[O-])C1=O
inactive: [1] 10.3% | [2] -13.1% | [3] 15.1% | [4] 9.55% | [5] 8.65% | [6] 15%

O=C1c2ccccc2C(=O)N1C1Nc2ccccc2N1
inactive: [1] 20% | [2] 10.6% | [3] 9.3% | [4] -0.1% | [5] 16.7% | [6] 14.8%

O=c1[nH]c2ccccc2c(=O)n2cccc12
inactive: [1] 10.4% | [2] 23.6% | [3] 7.8% | [4] -7.5% | [5] -5.75% | [6] 1.9%

O=C(CCSc1ncnc2nc[nH]c12)c1ccccc1
inactive: [1] -24.8% | [2] 20.4% | [3] -3.05% | [4] -36.2% | [5] 4.3% | [6] 12.1%

O=C1/C=C2/C=CC=CN2C(=O)/C=C2/C=CC=CN12
inactive: [1] -1.6% | [2] -15.3% | [3] -15% | [4] 1.65% | [5] 0.95% | [6] -11.9%

CCCCCc1c(C)nc(N)[nH]c1=O
inactive: [1] -3.95% | [2] 0.7% | [3] 1.2% | [4] -40% | [5] -15.4% | [6] -5.45%

CC(C)(C)OC(=O)NC(Cc1ccc(OC(C)(C)C)cc1)C(=O)N[C@H]1CC[C@H](C(=O)O)C1 (stereo partly specified)
inactive: [1] -6.6% | [2] -1.25% | [3] -8% | [4] -7.85% | [5] 11.2% | [6] 10%

CCCCCCCCO[Si](OCCCCCCCC)(OCCCCCCCC)OCCCCCCCC
inactive: [1] -24.6% | [2] -26.3% | [3] -16.8% | [4] 6.9% | [5] -15.2% | [6] -20.9%
